Source: PubChem BioAssay
pPAFAH inh – inhibitors of human plasma PAF acetylhydrolase (pPAFAH); Q13093; recombinant pPAFAH, FP-rhodamine probe fluorescence polarization; inhibition, % at 3.39 µM; 1.5% of 330,000 active; AID 463082;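 active = inhibition above the mean inhibition across the screen plus 3 SD, cut at about 25% in these data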;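 also: inhibitors block binding of the rhodamine activity-based probe so polarization drops; 0% = enzyme with DMSO and 100% = wells lacking pPAFAH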
M18AAP inhibitor – PfM18AAP enzyme inhibition. recombinant PfM18AAP, H-Glu-NHMec fluorogenic cleavage. inhibition, % at 7.35 µM. 1.2% of 290,000 active;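 active = inhibition above the campaign mean inhibition over all tested compounds plus 3 SD, cut at about 28% in these data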;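 also: 0% = plate median of test compound wells and 100% = 2 mM ZnCl2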
DSG3 Ab inh – inhibitors of pemphigus antibody binding to human desmoglein-3; 0.48% of 310,000 active; P32926; DSG3-coupled beads, scFv-anti-DSG3-GFP binding, flow cytometry; stronger effect = lower value; binding (percent of control), % at 10 µM;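 active = binding more than 3 SD below its plate's average and above zero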;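 also: hits lower antibody fragment binding to DSG3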
PAFAH1B2 FP inh – blocks human PAF acetylhydrolase 1b catalytic subunit 2. inhibition, % at 3.39 µM. recombinant PAFAH1B2, FP-rhodamine activity probe, fluorescence polarization. AID 492953. 1.2% of 340,000 active. P68402;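 active = inhibition above the mean of all tested compounds plus 3 SD, cut at about 24% in these data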;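 also: 0% = enzyme with DMSO and 100% = wells lacking PAFAH1B2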
Target sequence (P68402 whole entry, looked up): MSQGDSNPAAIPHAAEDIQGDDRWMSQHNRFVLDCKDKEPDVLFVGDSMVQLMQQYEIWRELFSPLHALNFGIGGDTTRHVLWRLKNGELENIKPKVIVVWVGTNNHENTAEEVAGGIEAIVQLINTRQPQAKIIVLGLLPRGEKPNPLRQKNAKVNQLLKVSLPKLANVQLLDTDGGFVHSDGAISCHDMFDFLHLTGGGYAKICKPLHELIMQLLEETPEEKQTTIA
PAFAH1B3 FP inh – blocks human PAF acetylhydrolase 1B catalytic subunit 3 | 0.28% of 340,000 active | Q15102 | inhibition, % at 3.39 µM | AID 492972 | recombinant PAFAH1B3, FP-rhodamine probe, fluorescence polarization;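 active = inhibition above the screen-wide average of all tested compounds plus 3 SD, cut at about 25% in these data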;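 also: 0% = enzyme with DMSO only and 100% = wells lacking PAFAH1B3 protein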
Target sequence (Q15102 whole entry, looked up): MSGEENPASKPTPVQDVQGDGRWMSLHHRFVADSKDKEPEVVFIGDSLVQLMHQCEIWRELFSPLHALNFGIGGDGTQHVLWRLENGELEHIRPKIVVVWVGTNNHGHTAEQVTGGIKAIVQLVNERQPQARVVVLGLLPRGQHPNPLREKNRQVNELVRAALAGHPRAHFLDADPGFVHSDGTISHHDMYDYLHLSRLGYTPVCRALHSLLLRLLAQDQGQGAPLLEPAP
PAFAH2 inh – PAFAH2 (human) inhibition; Q99487; recombinant PAFAH2, FP-rhodamine activity probe, fluorescence polarization; inhibition, % at 3.39 µM; 0.99% of 340,000 active;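 active = inhibition above the mean over all tested compounds plus 3 SD, cut at about 30% in these data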;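 also: inhibitors block probe labeling of enzyme so polarization drops; 0% = enzyme with DMSO and 100% = wells lacking PAFAH2 protein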
* marks the source's active call; other numbers are inactive results; . = no result given. Compounds with a hit are over-represented: about 3.8% of the library has one in this group of screens.

SMILES	pPAFAH inh	M18AAP inhibitor	DSG3 Ab inh	PAFAH1B2 FP inh	PAFAH1B3 FP inh	PAFAH2 inh
Nc1nnc(/C=C/c2ccccc2Cl)s1	-1	7	116	3	4	2
CN(C)S(=O)(=O)c1ccc(C(=O)Nc2nc(-c3ccccc3)c(C(=O)c3ccccc3)s2)cc1	1	-14	108	-4	4	1
COc1cc(C=C2CCCC(=Cc3ccc(OCC4CO4)c(OC)c3)C2=O)ccc1OCC1CO1 (centres undefined)	.	.	106	.	.	.
CN(CCc1ccccc1)C(=O)c1ccc(NC(=O)Cc2ccc(NC(=O)C3CCN(S(=O)(=O)c4cccc([N+](=O)[O-])c4)CC3)cc2)cc1	.	.	103	-11	-13	-27
NC(=O)c1c(NC(=O)CN2CCN(S(=O)(=O)c3ccccc3)CC2)sc2c1CCC2	15	.	92	35*	4	13
Cc1oc(-c2ccccc2Cl)nc1CS(=O)(=O)CC(=O)NCCN1CCOCC1	-2	-3	110	-6	-4	-5
CCc1ccc(-n2cccc2/C=C2/C(=N)N3C(=NC2=O)SN=C3S(C)(=O)=O)cc1	-2	4	90	2	-9	-14
CCN(CC(=O)Nc1c(F)cccc1F)C(=O)c1cc(C)nc2ccccc12	-1	.	95	-4	4	-1
CSCCC(NC(=O)c1ccccc1Cl)C(=O)N(C)CC(=O)Nc1ccc(N2CCOCC2)cc1 (centres undefined)	29*	.	102	5	2	4
CC1(C)C(=O)N(c2ccccc2)C1c1ccccc1O (centres undefined)	-1	5	107	52*	1	-8
O=C(CSc1ccccc1)NCCc1ccc(F)cc1	-1	3	98	27*	-1	-4
O=C1CC(=O)CC(c2ccco2)C1	6	28*	103	6	9	4
O=C(Nc1ccc(N2CCOCC2)cc1)C1(c2ccc(Cl)cc2)CCC1	8	2	92	80*	-4	-2
CCCCNc1ccc2c3c(cccc13)C(=O)N(CCCC)C2=O	.	-4	.	21	31*	34*
COc1ccc(-c2csc(Nc3ccc(S(=O)(=O)Nc4cc(C)on4)cc3)n2)cc1	27*	14	85	5	-2	18
CCCNC(=O)c1ccc(-c2nn(C)c(=O)c3ccccc23)cc1	32*	-2	109	2	3	2
CCCCn1c(N)c(N(CC(C)C)C(=O)C2CC(=O)N(Cc3ccco3)C2)c(=O)[nH]c1=O (centres undefined)	2	1	100	-4	4	-2
Cc1csc2ncnc(NNC(=O)c3ccc(Cl)cc3)c12	-3	7	116	5	8	-2
CCn1nc(C)cc1-c1nnc(Sc2ncc([N+](=O)[O-])s2)n1C	-1	-149	100	0	3	3
O=C(Cc1ccc(S(=O)(=O)N2CCOCC2)s1)Nc1cc(Cl)ccc1Cl	28*	.	99	1	11	41*
COc1ccc(N=C2S/C(=C\c3ccc(OCC(=O)O)cc3)C(=O)N2CCc2c[nH]c3ccccc23)cc1	.	2	46*	-4	-5	-4
C=CCSc1n[nH]c2nc3c(c(=O)n12)C1(CCCC1)Cc1ccccc1-3	6	-2	104	44*	0	9
Cn1cccc1-c1cc(C(=O)N/N=C/c2cc(Br)ccc2O)[nH]n1	30*	1	95	8	8	0
CCCCOC(=O)CSc1nc(N)c(C#N)c(-c2ccc(OC)cc2)c1C#N	0	-2	-28*	1	2	-7
CSc1cccc(NC(=O)CSc2ccc(Cl)cc2)c1	5	5	104	16	10	10
SMILES	pPAFAH inh	M18AAP inhibitor	DSG3 Ab inh	PAFAH1B2 FP inh	PAFAH1B3 FP inh	PAFAH2 inh
COc1cc(NCCCCC(C)N)c2nccc(C)c2c1 (centres undefined)	.	.	105	.	.	.
COc1ccc(C(=O)N/C(=C\c2ccccc2)C(=O)Nc2ccccc2C(=O)O)cc1	1	.	105	-3	8	9
COc1ccc2nc(NC(=O)C3COc4ccccc4O3)sc2c1 (centres undefined)	3	-4	103	6	1	0
O=C(NNC(=O)C12CC3CC(CC(C3)C1)C2)c1ccncc1	0	-13	122	9	9	-11
CCn1c2ccccc2c2cc(NC(=O)c3cc(C)on3)ccc21	11	0	116	0	6	0
CCCCN(CCCC)C(=O)c1cc(Cl)ccc1[N+](=O)[O-]	0	-3	-27*	3	9	-5
CCCCc1ccc(NC(=S)N2CCN(C(=O)c3ccco3)CC2)cc1	.	6	105	-2	0	0
CC(CNC(=O)CCS(=O)(=O)c1ccc2c(c1)NC(=O)CO2)c1ccccc1 (centres undefined)	7	-1	.	4	6	10
O=S(=O)(c1ccccc1)c1cc(O)ccc1O	2	-10	109	1	2	3
O=C(O)COc1ccc(-c2nc(-c3ccccc3)c(-c3ccccc3)[nH]2)cc1	13	12	.	8	10	8
COc1ccc(Cl)cc1N(CC(=O)N1CCC(C)CC1)S(C)(=O)=O	1	7	81*	-4	3	-9
COc1ccc(C2=NS(=O)(=O)N(C)C(C(=O)NC3CCCC3)=C2)cc1	-3	3	104	-1	11	-5
CCCC(C)c1nnc(NC(=O)CS(=O)(=O)Cc2ccccc2)s1 (centres undefined)	10	5	107	7	3	5
COc1ccccc1CNS(=O)(=O)CCNCCc1ccccc1	.	.	101	7	-2	13
COc1ccc(C(=O)Nc2ccc(NS(=O)(=O)c3ccccc3)cc2)cc1OC	33*	-1	97	1	3	2
CC(=O)N1CCc2cc(S(=O)(=O)NCCCN3CCC(C)CC3)ccc21	6	-2	101	3	4	5
COc1cccc2sc(Nc3nc(-c4ccccn4)cs3)nc12	28*	23	96	13	14	24
O=C(c1ccc(C(F)(F)F)cc1)N1CCN(c2ccc(N3CCOCC3)nn2)CC1	4	.	126	1	12	7
CCOc1ccc(CCNC(=O)COC(=O)c2[nH]c(C)c(C(C)=O)c2C)cc1OCC	.	.	98	.	.	.
Cc1cc(C(=O)OC(C(=O)Nc2ccc(C)c(Cl)c2)c2ccccc2)c(C)o1 (centres undefined)	-26	-2	101	-16	-29	-44
CC1=CC2(C)C(C3C(C)=CC2(C)C(=O)C3(C)O)C(C)(O)C1=O (centres undefined)	.	.	101	0	13	-6
O=C(CN1c2ccccc2Sc2ccccc21)NNC(=S)Nc1ccc(Cl)cc1Cl	34*	2	105	-2	-3	4
O=C(Nc1ccc(N2CCCC2)cc1)c1cc(Cl)ccc1Cl	5	20	71*	3	4	14
CC(C(=O)NCC1CCCCC1)N(C)CC(=O)Nc1ccc(N2CCOCC2)cc1 (centres undefined)	3	-6	114	-1	10	7
C=CCn1c(N2CCN(c3ccc(OC)cc3)CC2)nc2c1c(=O)[nH]c(=O)n2C	2	2	-12*	-3	7	-4
